TDP1 inh = qHTS Assay for Inhibitors of Tyrosyl-DNA Phosphodiesterase (TDP1); Tyrosyl-DNA phosphodiesterase 1 (Homo sapiens), Q9NUW8; 350,000 tested, 0.28% active; AID 485290, 2010; recombinant TDP1, AlphaScreen DNA substrate cleavage; Potency, µM (top dose mostly 130 µM), for inactives: top-dose activity change, negative = inhibition, usual class: inhibitors; note: nearly all actives have a fitted effect of over 40% in size
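AlphaScreen read-out: signal falls as enzyme removes the 3' tyrosine-FITC from a 5'-biotinylated DNA oligo (15 nM, 5 min, RT). Enzyme was E. coli-made recombinant Tdp1 at 1 nM, exposed to compound for 15 min beforehand; beads 10 ug/ml, 10 min.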
RECQ1 helicase = qHTS Assay for Inhibitors of RecQ-Like Dna Helicase 1 (RECQ1); Potency, µM (titrated, usually from 57.3 µM), without a hit: at the top dose activity, negative = inhibition, hits mostly inhibitors; AID 2549, 2010; RECQ1 DNA unwinding, red fluorescence kinetic read; 240,000 tested, 0.54% active;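 note: plate controls were vehicle for no effect and no enzyme for full effect; nearly all actives have a fitted effect of over 30% in size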
Target sequence (P46063 whole entry, looked up): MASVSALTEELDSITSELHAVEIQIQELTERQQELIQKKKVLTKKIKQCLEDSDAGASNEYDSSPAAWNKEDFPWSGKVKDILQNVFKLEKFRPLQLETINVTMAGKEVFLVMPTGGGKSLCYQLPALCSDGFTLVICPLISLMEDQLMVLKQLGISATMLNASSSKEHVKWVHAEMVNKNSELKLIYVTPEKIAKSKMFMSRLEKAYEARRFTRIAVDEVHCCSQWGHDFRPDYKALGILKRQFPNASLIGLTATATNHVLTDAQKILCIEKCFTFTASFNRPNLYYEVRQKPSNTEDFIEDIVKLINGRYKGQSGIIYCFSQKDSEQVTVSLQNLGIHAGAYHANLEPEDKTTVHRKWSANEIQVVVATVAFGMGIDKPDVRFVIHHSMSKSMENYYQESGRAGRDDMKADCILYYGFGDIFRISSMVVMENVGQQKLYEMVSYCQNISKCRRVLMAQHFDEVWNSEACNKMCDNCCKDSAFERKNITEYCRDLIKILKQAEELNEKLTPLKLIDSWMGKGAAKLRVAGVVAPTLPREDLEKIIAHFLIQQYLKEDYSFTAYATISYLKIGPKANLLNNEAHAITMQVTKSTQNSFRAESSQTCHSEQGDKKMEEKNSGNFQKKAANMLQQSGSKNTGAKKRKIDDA
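50 nM RECQ1T1 preincubated 15 min with compound in Tris pH 8.0 buffer with MgCl2, DTT, Tween-20 and 2.5 ug/ml poly(dI-dC); started with 200 nM TAMRA/BHQ-2 forked duplex and 2 mM ATP. Unwinding read as fluorescence (525/598 nm), two reads 2 h apart.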
L3MBTL1 block = qHTS Assay for the Inhibitors of L3MBTL1; Lethal(3)malignant brain tumor-like protein 1 (Homo sapiens), Q9Y468; AlphaScreen L3MBTL1–H3K9me1 peptide binding; Potency, µM (titrated, usually from 57.1 µM), without a hit: top-dose activity, negative = inhibition, actives largely listed as inhibitors; 230,000 tested, 0.66% active; note: nearly all actives have a fitted effect of over 60% in size
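AlphaScreen assay: L3MBTL1 (50 nM final) was preincubated 30 min at room temperature with biotinylated H3(1-15)K9me1 peptide (75 nM final), then 30 min with library compounds; streptavidin donor and nickel chelate acceptor beads (10 ug/mL final) added, 30 min dark.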
JMJD2E inh = qHTS Assay for Inhibitors of Human Jumonji Domain Containing 2E (JMJD2E). Lysine-specific demethylase 4E (Homo sapiens), B2RXH2. JMJD2E catalytic domain, FDH-coupled NADH fluorescence (FDH is formaldehyde dehydrogenase). Potency, µM (doses to about 57.1 µM), without a hit: top-dose activity change, negative = inhibition, usual class: inhibitors. 230,000 tested, 1.6% active. AID 2147, 2009; active = well fitted inhibition curve with a large enough effect, not every such curve was filed as active; inconclusive = small, poorly fitted or top-dose-only effect, or another doubt; inactive = no such curve, though single readings can be large or run the other way;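 note: 0% = wells with enzyme and -100% = buffer wells without enzyme; nearly all actives have a fitted effect of over 50% in size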
APEX1 inh = qHTS Assay for Inhibitors of the Human Apurinic/apyrimidinic Endonuclease 1 (APE1); Potency, µM (series often up to 65.8 µM), inactives show at the highest dose activity change, negative = inhibition, actives largely listed as inhibitors; recombinant APE1, TAMRA/BHQ-2 abasic DNA cleavage fluorescence; AID 2517, 2012; 350,000 tested, 0.35% active;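 note: plate controls were vehicle for no effect and reference inhibitor for full effect; nearly all actives have a fitted effect of over 55% in size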
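Quantitative HTS: incision of a TAMRA/BHQ-2 double-stranded substrate bearing a tetrahydrofuran abasic site by 0.75 nM APE1 raises fluorescence. Substrate 50 nM final, added after 15 min compound preincubation at room temperature; progress as third-minus-first kinetic read difference.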
BLM helicase inh = qHTS Assay for Inhibitors of Bloom's syndrome helicase (BLM). RecQ-like DNA helicase BLM (Homo sapiens), P54132. recombinant BLM DNA unwinding, fluorescence dequenching. Potency, µM (titrated, usually from 56.1 µM), inactives show at the top dose activity change, negative = inhibition, actives largely listed as inhibitors. 350,000 tested, 0.2% active. AID 2528, 2010;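 note: plate controls were vehicle for no effect and no enzyme for full effect; nearly all actives have a fitted effect of over 35% in size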
Numbers without * were called inactive; i = inactive; ? = inconclusive; nt = not tested or not shown; ! = not active in a repeat; [ ] = another dose, or the depositor's remark. Shown is part of a subset that was picked to be rich in hits. Unless noted, calls come from the whole dose curve; as a rule, active = well fitted curve in the direction sought with a large enough effect; inconclusive = small, poorly fitted or top-dose-only effect, or another doubt; inactive = no such curve, though single readings can be large; an effect the other way counts as inactive or inconclusive. Unless noted, % is set by controls: 0 for no effect and ±100 for the full control effect; potency is the fitted concentration of half-maximal effect.

SMILES	TDP1 inh	RECQ1 helicase	L3MBTL1 block	JMJD2E inh	APEX1 inh	BLM helicase inh
O=C1OC(=O)C2C3CCC(O3)C12 (stereo not given)	?	-7%	3%	22µM*!	-10%	2%
c1nc[n]([Sn]([CH]2CCCCC2)([CH]2CCCCC2)[CH]2CCCCC2)n1	4%	-6%	nt	nt	-3%	0%
NCCNC[C@@H](N)CCCN=C(N)N[N+](=O)[O-]	19%	-1%	nt	nt	-1%	-4%
CC(=O)c1cccc(OCC(O)CN2CC=C(c3ccccc3)CC2)c1 (stereo not given)	-8%	-3%	1%	16µM*	-5%	-10%
O=[N+]([O-])c1ccc(O)c([N+](=O)[O-])c1	1%	-14%	nt	-26%	0%	4%
Cc1ccc(-c2cn3c(=S)[nH]nc3s2)cc1	3%	i	5%	6.3µM*	-6%	2%
Cc1ccc(N2C(=O)NC(=O)/C(=C\C=C\c3ccco3)C2=O)cc1C	-5%	28µM*	?	-11%	5%	-3%
CCC(N)C(O)c1ccc(O)c(O)c1 (stereo not given)	nt	12%	nt	14µM*	-4%	3%
CC1Oc2cc3c(-c4c(O)cc(O)c5c(O)c6c(cc45)OC(C)C(C)C6=O)c(O)cc(O)c3c(O)c2C(=O)C1C (stereo not given)	8%	25µM*	2µM*	20µM*	?	-24%
Cc1ccc2nc(N3CCN(C)CC3)[nH]c2c1	7%	-6%	-3%	2%	0%	-7%
CN1CCN(c2ccc([N+](=O)[O-])c3no[n+]([O-])c23)CC1	nt	-10%	nt	14µM*	-10%	-7%
CCc1ccc(N2C(=O)NC(=O)/C(=C\c3cccn3CCOc3ccc(C(C)C)cc3)C2=O)cc1	3%	25µM*	-4%	4%	-5%	-9%
CCC12CCN(C)CC1Oc1c(C)cccc12 (stereo not given)	nt	nt	nt	nt	12%	nt
CCC12CCN(CCc3ccc(F)cc3)CC1Oc1c(O)cccc12 (stereo not given)	nt	nt	nt	nt	51%	nt
CSc1ncc(/C=C2/C(=O)NC(=O)N(C3CCCCC3)C2=O)cn1	-3%	-4%	0%	22µM*	-7%	-4%
O=C(Cl)C(Cl)(Cl)Cl	13%	6%	nt	nt	-5%	nt
O=C1NC(=O)C(=Cc2ccc(OCCOc3ccc([N+](=O)[O-])cc3)cc2)C(=O)N1	1%	3%	40µM*	28µM*	-12%	-10%
CC(=O)Oc1c2c(c(CC=C(C)C)c3c1C(=O)C1=CC4CC5C(C)(C)OC(C/C=C(\C)C(=O)O)(C4=O)[C@]15O3)OC(C)(CCC=C(C)C)C=C2 (stereo not given in full)	9%	?	nt	-15%	-1%	22µM*
Nc1ccc(N)cc1	17%	-17%	nt	nt	?	-15%
O[N+]1=CC=CCC1=S.On1ccccc1=S.[Zn]	nt	i	nt	2.5µM*	-4%	-21%
O=C(CCCN1CCC2(CC1)C(=O)N(Cc1cccc(F)c1)CN2c1ccccc1)c1ccc(F)cc1	13%	-9%	nt	-2%	-1%	-9%
BrCC(Br)C1CCC(Br)C(Br)C1 (stereo not given)	32µM*!	17%	90%	nt	20%	nt
O=C1NC(=O)N(Cc2ccccc2)C(=O)/C1=C/c1cnc(-c2ccccc2)nc1	-2%	-14%	nt	22µM*	6%	-2%

Source: PubChem BioAssay (National Center for Advancing Translational Sciences (NCATS))
